Test systems include T-47D breast; BT-549 breast; MDA-MB-435 melanoma; SW-620 colon; MCF7 breast; HCT-116 colon; HCC-2998 colon; KM12 colon.
Common to all, as to experiment: NCI-60 one-dose screen, 48 h (100 = growth as untreated, 0 = no growth, -100 = all killed)
What all share (settings): 10 µM unless noted

From PubChem BioAssay (NCI) come the findings set out here.

This is part of a sample that, as a whole, favours compounds with a hit. Of some 83,000 tested, about 20% had one in any assay.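 Growth was measured after 48 h exposure to one concentration of compound in 96-well plates. Values under 10 count as active.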 A number with no mark means an inactive call. Activity calls are given as the source filed them.

For `Cc1[nH]c(-c2cc(N)ccc2Cl)c2c1C(=O)CCCC2`, the growth was 19.8% in the experiment on T-47D breast; 49.8% in the experiment on BT-549 breast; 15.5% in the experiment on MDA-MB-435 melanoma; 64.6% with SW-620 colon; 12.8% with MCF7 breast; 29.4% with HCT-116 colon. Moreover, the growth with HCC-2998 colon is 33.5%; in the experiment on KM12 colon, 32.6%.

For the molecule `CN(CCCCCl)P(=O)(OCc1ccc([N+](=O)[O-])o1)C(F)(F)c1ccc(CC(=O)NC[C@@H](O)/C=C\[C@@H](O)[C@H](CO)Cc2ccccc2)cc1` (some centres not stated), the growth with T-47D breast is 75.5%; in the experiment on BT-549 breast, 90.7%; with MDA-MB-435 melanoma, 65.4%; with SW-620 colon, 87.7%; with MCF7 breast, 59.9%; in the experiment with HCT-116 colon, 93.3%. The figures for the growth with HCC-2998 colon and in the experiment with KM12 colon were 105% and 85.5%, respectively.

Consider `COc1ccc(/C=C\c2cc(OC)c(OC)c(OC)c2)cc1OCC(=O)Nc1ccc2nc(C)sc2c1`, for which the growth in the experiment with T-47D breast was 6.4% (active); in the experiment on BT-549 breast, 38%; in the experiment with MDA-MB-435 melanoma it was -3.48% (active); in the experiment with SW-620 colon it was 38%; in the experiment with MCF7 breast, 20.6%; in the experiment with HCT-116 colon it was 23.4%. Further, the growth is 86.1% in the experiment with HCC-2998 colon and 19% with KM12 colon.

Take `O=C(N=Nc1c(O)[nH]c2ccc(Br)cc12)c1cc(-c2ccccc2)on1`: the growth in the experiment on T-47D breast is 101%; in the experiment on BT-549 breast it was 104%; in the experiment on MDA-MB-435 melanoma, 95.8%; with SW-620 colon, 103%; in the experiment on MCF7 breast it was 93.2%; in the experiment with HCT-116 colon it was 106%. Besides, the growth with HCC-2998 colon is 103%; in the experiment with KM12 colon it was 100%.

Turning to `N#CCCN=Nc1c(O)[nH]c2ccc([N+](=O)[O-])cc12`, the growth in the experiment with T-47D breast is 93.1%; with BT-549 breast, 107%; with MDA-MB-435 melanoma, 111%; in the experiment with SW-620 colon, 99.9%; in the experiment on MCF7 breast, 86.8%; in the experiment on HCT-116 colon it was 96.5%. Also, the figures for the growth with HCC-2998 colon and with KM12 colon were 111% and 101%, respectively.

For `Cn1c(NCCc2ccc(O)c(O)c2)nc2c1c(=O)n(Cc1ccc(Br)cc1)c(=O)n2C`, the growth in the experiment with T-47D breast was 53.3%; in the experiment on BT-549 breast it was 73%; with MDA-MB-435 melanoma it was 79%; in the experiment on SW-620 colon it was 81.4%; with MCF7 breast, 80%; in the experiment on HCT-116 colon, 67.4%. The growth in the experiment with HCC-2998 colon is 94%; in the experiment with KM12 colon, 76%.

Consider `COC(=O)c1ccc2oc(NC(=O)c3ccc(Nc4ccc([N+](=O)[O-])cc4C)c([N+](=O)[O-])c3)nc2c1`, for which the growth in the experiment on T-47D breast is 96%; in the experiment with BT-549 breast, 110%; in the experiment with MDA-MB-435 melanoma, 100%; with SW-620 colon, 103%; in the experiment on MCF7 breast, 97.6%; in the experiment on HCT-116 colon, 106%. The growth in the experiment with HCC-2998 colon is 101%; with KM12 colon, 103%.

With `COc1ccc(/C=C/C(=O)c2ccc(O)c(CN3CCN(c4cc5c(cc4F)c(=O)c(C(=O)O)cn5C4CC4)CC3)c2)cc1`, the growth in the experiment with T-47D breast was 37.6%; with BT-549 breast, 17.7%; in the experiment on MDA-MB-435 melanoma, 28.3%; in the experiment on SW-620 colon, 17.5%; in the experiment with MCF7 breast, 8.68% (active); in the experiment on HCT-116 colon it was 9.41% (active). Further, the growth is 43.5% with HCC-2998 colon and 24.8% in the experiment on KM12 colon.

In the case of `CC1=C[C@H]2c3c(c(O)c(O)c4oc5cc(O)ccc5c(=O)c34)[C@H](c3cc(O)c(O)c4oc5cc(O)ccc5c(=O)c34)[C@H]2C(C)(C)C1`, the growth in the experiment on T-47D breast is 18.1%; in the experiment with BT-549 breast, 31.4%; with MDA-MB-435 melanoma it was 20%; in the experiment with SW-620 colon, 19.5%; in the experiment with MCF7 breast it was 15.4%; in the experiment on HCT-116 colon, 1.38% (active). In addition, the growth is 75.4% with HCC-2998 colon and 15% in the experiment with KM12 colon.

Regarding `CN1CCN(CCCOc2cccc3nc(Nc4ccc(Cl)c(F)c4)ccc23)CC1`, the growth is 38.5% in the experiment on T-47D breast; 80% in the experiment on BT-549 breast; 25.3% in the experiment on MDA-MB-435 melanoma; -34.1% (active) with SW-620 colon; -43.1% (active) in the experiment on MCF7 breast; 31.6% with HCT-116 colon. The growth was 55.2% in the experiment with HCC-2998 colon and -34.7% (active) in the experiment on KM12 colon.

In the case of `C=C(C)[C@@H]1CC[C@]2(C(N)=O)CC[C@]3(C)[C@H](CC[C@@H]4[C@@]5(C)C/C(=C/c6ccco6)C(=O)C(C)(C)[C@@H]5CC[C@]43C)[C@@H]12`, the growth was 80% in the experiment with T-47D breast; 108% in the experiment with BT-549 breast; 98% in the experiment on MDA-MB-435 melanoma; 105% in the experiment on SW-620 colon; 79.8% in the experiment with MCF7 breast; 83.3% in the experiment on HCT-116 colon. Also, the growth with HCC-2998 colon is 117%; in the experiment with KM12 colon, 97.6%.

`O=C1Nc2c(ccc(Cl)c2Cl)/C1=C\c1cc(C(F)(F)F)cc(C(F)(F)F)c1`: the growth in the experiment on T-47D breast was -0.235% (active); in the experiment on BT-549 breast, 14.9%; in the experiment on MDA-MB-435 melanoma, -53.4% (active); with SW-620 colon, -77.6% (active); in the experiment on MCF7 breast, -3.68% (active); in the experiment with HCT-116 colon it was -61.3% (active). Moreover, the figures for the growth in the experiment with HCC-2998 colon and with KM12 colon were 12.8% and -74.6% (active), respectively.

Regarding `FC(F)(F)Oc1ccc2nc3nc4ccc[nH]c4cc3c2c1`, the growth in the experiment with T-47D breast is 41.3%; with BT-549 breast, 84.4%; with MDA-MB-435 melanoma it was 89.2%; in the experiment on SW-620 colon, 86.8%; with MCF7 breast, 16.8%; with HCT-116 colon, 81.4%. In addition, the figures for the growth in the experiment on HCC-2998 colon and in the experiment on KM12 colon were 96.8% and 72.8%, respectively.

In the case of `C=CC(COC(c1ccccc1)(c1ccccc1)c1ccccc1)N(CC)CC` (configuration not stated), the growth is 54.8% with T-47D breast; 81.5% with BT-549 breast; 61.2% in the experiment with MDA-MB-435 melanoma; 51.3% with SW-620 colon; 33.4% with MCF7 breast; 35.9% in the experiment on HCT-116 colon. The growth with HCC-2998 colon is 63%; with KM12 colon, 54.6%.
